Source: PubChem BioAssay (National Center for Advancing Translational Sciences (NCATS))
S2 tox: cell viability loss in ATXN counter-screen. S2 cells (HEK-293 line with an ATXN2-luciferase reporter) viability, CellTiter-Fluor protease fluorescence, 24 h. Potency, µM (top dose mostly 56.7 µM), hits mostly cytotoxic. 400,000 tested, 0.49% active. AID 651635; note: nearly all actives have a fitted effect of over 40% in size
DRD3 antagonist: antagonists of human D3 dopamine receptor; max response, negative = inhibition, %; D3R cells, DiscoveRx beta-arrestin luminescence, antagonist mode; hits give low values; 360,000 tested, 2.5% active; in the data active = max response below about -50%; inconclusive = no clear call, values can overlap the other calls
Target sequence (P35462 whole entry, looked up): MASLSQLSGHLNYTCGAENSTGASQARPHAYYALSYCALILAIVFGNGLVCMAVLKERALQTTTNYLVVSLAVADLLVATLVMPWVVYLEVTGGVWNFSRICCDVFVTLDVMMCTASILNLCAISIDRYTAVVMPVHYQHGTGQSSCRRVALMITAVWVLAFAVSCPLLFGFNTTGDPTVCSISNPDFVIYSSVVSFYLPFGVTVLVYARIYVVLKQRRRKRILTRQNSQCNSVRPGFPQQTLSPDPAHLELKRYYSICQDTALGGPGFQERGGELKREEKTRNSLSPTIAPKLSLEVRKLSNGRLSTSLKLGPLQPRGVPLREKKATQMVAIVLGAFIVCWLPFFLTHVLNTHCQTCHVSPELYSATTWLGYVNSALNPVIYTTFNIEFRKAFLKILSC
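Cells expressing the human receptor were seeded at 1500 cells/well, incubated overnight at 37 degrees C in 5% CO2, then exposed to library compounds with dopamine controls for 90 minutes at 37 degrees C before luminescent detection.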
TGFb inhibitor: TGF-b pathway inhibition; 410,000 tested, 1.2% active; AID 588855; HepG2 CAGA-GFP TGF-b/SMAD3 reporter, GFP fluorescence, 18 h; TGF-beta stimulated, 500 pg/mL final; Potency, µM (titrated, usually from 46.1 µM), actives largely listed as inhibitors; note: nearly all actives have a fitted effect of over 65% in size
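Inhibition of TGF-beta-driven CAGA-GFP reporter expression in HEPG2 cells is measured by cellular GFP fluorescence after 18 h stimulation with 500 pg/mL recombinant TGF-beta in 1% FBS medium at 37 degrees C.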
HepG2 viability: kills HepG2 cells in TGF-b inhibitor counter-screen; HepG2 CAGA-GFP viability, ATP luminescence, 18 h; Potency, µM (doses to about 46.1 µM), actives largely listed as cytotoxic; 410,000 tested, 0.76% active
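HepG2 CAGA-GFP cells (1000/well, DMEM with 1% FBS) received compound, then TGF-beta at 500 pg/mL final, and were incubated 18 hours at 37 degrees C. Viability was read by CellTiter-Glo luminescence. Media-only wells were set as complete cell-killing and DMSO as no toxicity.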
DRD3 agonist: activates the human D3 dopamine receptor; max activation, %; P35462; 410,000 tested, 0.58% active; D3R DiscoveRx beta-arrestin cells, luminescence, 90 min; AID 652048; in the data active = max activation above about 30%
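Agonist-mode cell screen: cells plated at 1500/well and incubated overnight at 37 °C, then exposed to library compounds for 90 min at 37 °C. Detection reagent was added for 30–60 min at room temperature, and luminescence was read.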
ATXN2 expr inh: ATXN2 expression inhibition; HEK-293 ATXN2-luciferase reporter, luminescence, 24 h; Potency, µM (titrated, usually from 57 µM), hits mostly inhibitors; 360,000 tested, 0.72% active; note: nearly all actives have a fitted effect of over 55% in size
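qHTS (up to 57 uM final) was run with 24 h compound exposure of reporter cells at 37 °C. Each well was multiplexed: SteadyGlo luminescence measured ATXN2-luciferase expression after a fluorogenic Gly-Phe-AFC viability readout (25 uM final).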
Hits are given with their value; - = inactive; ? = inconclusive; . = not tested or not shown; ! = not confirmed by another sample. An excerpt weighted towards active compounds, which were near 4.7% of everything screened. Unless noted, calls come from the whole dose curve; as a rule, active = well fitted curve in the direction sought with a large enough effect; inconclusive = small, poorly fitted or top-dose-only effect, or another doubt; inactive = no such curve, though single readings can be large; an effect the other way counts as inactive or inconclusive.

SMILES	S2 tox	DRD3 antagonist	TGFb inhibitor	HepG2 viability	DRD3 agonist	ATXN2 expr inh
CC(=O)N1CCC(C(=O)N2CCN(S(=O)(=O)c3ccc(Cl)s3)CC2)CC1	-	-	-	14µM	-	-
Cc1cccc(Cl)c1NC(=O)N1CCCN(c2nc3ccc(Cl)cc3s2)CC1	?	-	14µM	-	-	.
CCCn1c(/C=C/c2ccccc2)nc2ccccc21	?	-	-	-	31!	-
Cc1ccc(C(=O)O)cc1N1CCCC1=O	-	-51	-	-	-	-
Cc1cccnc1NCc1ccc(O)c2ncccc12	-	-51	?	-	-	?
COc1cccc(-n2c(-c3cccc(F)c3)nc3c(cnn3-c3ccc(C)cc3)c2=O)c1	-	.	-	-	-	-
CCCS(=O)(=O)N1CCCC(C(=O)c2cccc(Cl)c2)C1 (centres undefined)	-	-68	-	-	-	-
Fc1ccc(Nc2nnc(C(F)(F)F)s2)cc1Cl	-	-	?	-	-	?
NC(=O)COc1ccccc1C(=O)Nc1ccccc1	.	.	-	-	.	.
O=c1[nH][nH]c(-c2ccccc2O)c1C(C[N+](=O)[O-])c1ccc(Br)cc1 (centres undefined)	?	-	?	-	-	?
Cc1ccc(CN2C(=O)C(CC(C)C)Nc3ncnc(N4CCN(c5ccccn5)CC4)c32)cc1 (centres undefined)	-	-88.4	?	-	-	-
Cc1ccc(Cl)cc1NC(=O)Cn1c(=O)n(Cc2ccccc2)c(=O)c2oc3ccccc3c21	-	.	-	-	-	-
COCc1nnc(NC(=O)c2ccc(S(=O)(=O)N(C)c3ccccc3)cc2)o1	-	-56	-	-	-	?
CCOC(=O)c1ccc(N2CCN(c3ccccc3OC)CC2)c(NC(=O)Nc2ccc(CC)cc2)c1	.	.	-	-	-	.
O=C1c2ccccc2C(=O)N1c1cccc(N2C(=O)c3ccccc3C2=O)n1	.	.	-	-	.	.
CN(C)c1ccc(/C=C2\C=Cc3ccccc32)c(Cl)c1	.	.	-	-	.	.
COc1ccccc1/C=C1\SC(N2CCC(C)CC2)=NC1=O	-	-65	-	-	-	-
COc1ccc(NC(=O)C(Cl)=C(Cl)Cl)cn1	-	-	-	-	-	-
O=S(=O)(Cc1ccccc1)N1CCC(N2CCN(c3ccccc3)CC2)CC1	-	?	-	-	69	-
CCc1ccc(CN2CCN(C(=O)c3cccc(OC)c3OC)CC2)cc1	-	-57	-	-	-	-
Cn1ccc2c(N3c4ccccc4CCc4ccccc43)cc3c(c21)C1CCC3O1 (centres undefined)	-	-	?	7.1µM	-	-
O/N=C/c1cc2ccccc2n1Cc1ccccc1F	.	-53.1	-	-	-	.
Cc1cc2cc3c(=O)[nH]c(=O)nc-3n(CC(O)C(O)C(O)CO)c2cc1C (centres undefined)	.	-	-	-	-	-
OC(CN1CCCCC1)c1ccccc1 (centres undefined)	.	.	-	-	.	.
CSc1nnc(CNC(=O)c2c(-c3ccccc3)noc2C)n1-c1ccc(F)cc1	-	.	.	.	.	.
SMILES	S2 tox	DRD3 antagonist	TGFb inhibitor	HepG2 viability	DRD3 agonist	ATXN2 expr inh
O=C(COc1ccccc1[N+](=O)[O-])Nc1ccc(N2CCN(C(=O)c3cccs3)CC2)cc1	?	-	-	-	34	?
Cc1cccnc1NC(=O)c1ccc([N+](=O)[O-])o1	?	-	?	-	-	-
CCOc1ccc(CN2CCOc3ccc(C(O)c4cccnc4)cc3C2)cc1 (centres undefined)	-	.	.	.	.	.
Cc1ccc2nc(-c3ccc(O)cc3)c(Nc3ccc(Cl)cc3)n2c1	.	.	18µM	-	-	.
CSc1ccc2nnc(-c3ccc(C)cc3)n2n1	.	.	-	-	.	.
OC[C@H]1O[C@@H](O[C@H]2[C@@H](O)[C@@](O)(CO)O[C@@H]2CO)[C@H](O)[C@@H](O)[C@@H]1O	.	.	.	.	.	-
O=c1[nH]c2ccccc2n1CCCN1CCN(C(c2ccccc2)c2ccccc2)CC1	?	.	.	.	-	32µM
CN(C)c1ccc(/C=C(\C#N)c2ccccn2)cc1	-	-	-	-	-	11µM
CCC1CN(CCNC(=O)c2ccccc2-n2cccn2)Cc2cc(OC)ccc2O1 (centres undefined)	-	.	.	.	.	.
CCS(=O)(=O)N1CCN(CC2CC3C=CC2C3)CC1 (centres undefined)	-	-71.9	-	-	-	-
Cc1ccc(NCc2ccc(O)c3ncccc23)cc1	-	-	-	-	-	-
O=C1CC(c2ccco2)CC(O)=C1C=Nc1ccccc1-c1ccccc1 (centres undefined)	-	-104.8	-	-	-	-
O=C(CN1CCCC1)Nc1ccccc1Cl	-	?	-	-	-	-
CN(C)CC(C)(O)c1ccc2c(c1)CN(Cc1cnn(-c3ccccc3)c1)CCO2 (centres undefined)	-	.	.	.	.	.
O=C(/C=C/c1ccc(OCCCF)cc1)NCc1ccc(Cl)cc1	-	-70	-	-	-	-
CC1=CC(=O)c2ccccc2C1=O	-	-53	?	16µM!	-	24µM!
COc1ccc(CNCc2cccc3ccccc23)cc1	-	-60.0	-	-	-	.
COc1cccc(CNC(=O)c2c(OC)cc(=O)n3c2CCN(C(=O)c2ccoc2C)CC3)c1	-	.	.	.	.	.
O=C1Nc2ccccc2/C1=N/N=C/c1cccc(O)c1	-	-	-	-	-	-
CC(C)(C)C1CCc2sc(C(=O)NNC(=O)CCl)cc2C1 (centres undefined)	?	-	-	-	-	?
Cc1ccc(OCC(=O)c2cc(C)c(C)cc2C)c([N+](=O)[O-])n1	-	-	11µM	-	-	-
CC1/C(=N/O)C(CN(C)C)C2CC1C2(C)C (centres undefined)	?	-69	-	-	-	-
